Assay results reported in article PMC7862700, “An all-to-all approach to the identification of sequence-specific readers for epigenetic DNA modifications on cytosine”.

How the values were obtained:
Assay in all cases: DAPPL (digital affinity profiling via proximity ligation, sequencing); 10 mM Tris-HCl pH 7.5, 50 mM NaCl, 1 mM DTT, 4% glycerol, room temperature, 30 min; GST-TFs on glutathione beads, 16-mer random dsDNA library, 0.1% formaldehyde crosslink after washing; high values mean tight binding
[1] = target: T1, FLI1 (Homo sapiens, UniProt Q01543 1-452); details: protein: recombinant; tags: N-terminal GST; dsDNA, one strand shown
T1 sequence: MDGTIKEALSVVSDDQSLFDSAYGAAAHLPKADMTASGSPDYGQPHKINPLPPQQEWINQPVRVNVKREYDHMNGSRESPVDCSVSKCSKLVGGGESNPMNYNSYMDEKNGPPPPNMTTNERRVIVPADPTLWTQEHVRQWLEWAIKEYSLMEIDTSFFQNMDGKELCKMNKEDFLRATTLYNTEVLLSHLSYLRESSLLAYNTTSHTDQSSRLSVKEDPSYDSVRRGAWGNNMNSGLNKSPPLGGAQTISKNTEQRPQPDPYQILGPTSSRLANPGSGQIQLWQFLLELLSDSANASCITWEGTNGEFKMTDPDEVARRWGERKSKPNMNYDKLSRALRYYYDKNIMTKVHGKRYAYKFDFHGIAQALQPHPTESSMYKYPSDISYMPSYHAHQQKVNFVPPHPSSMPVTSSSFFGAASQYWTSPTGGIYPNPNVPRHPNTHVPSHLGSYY
Outline: (§1)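 Human transcription factors carrying a GST fusion were produced in yeast, bound to glutathione beads, tagged with DNA barcodes and pooled together with a tag-only sample. Each pool was held with 200 nmole of a random double-stranded 16-mer DNA library in Tris/NaCl/DTT/glycerol buffer for 30 min at room temperature, then washed, crosslinked in 0.1% formaldehyde, proximity-ligated with BsaI/T4 ligase (1 h, 37 °C), PCR-amplified and sequenced on an Illumina NextSeq500. Binding signal is the read frequency of each hexamer for a given factor divided by its frequency in the tag-only sample.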

[2] = target: T2, ELK1 (Homo sapiens, UniProt P19419 1-428); details: protein: recombinant; tags: N-terminal GST; dsDNA, one strand shown
T2 sequence: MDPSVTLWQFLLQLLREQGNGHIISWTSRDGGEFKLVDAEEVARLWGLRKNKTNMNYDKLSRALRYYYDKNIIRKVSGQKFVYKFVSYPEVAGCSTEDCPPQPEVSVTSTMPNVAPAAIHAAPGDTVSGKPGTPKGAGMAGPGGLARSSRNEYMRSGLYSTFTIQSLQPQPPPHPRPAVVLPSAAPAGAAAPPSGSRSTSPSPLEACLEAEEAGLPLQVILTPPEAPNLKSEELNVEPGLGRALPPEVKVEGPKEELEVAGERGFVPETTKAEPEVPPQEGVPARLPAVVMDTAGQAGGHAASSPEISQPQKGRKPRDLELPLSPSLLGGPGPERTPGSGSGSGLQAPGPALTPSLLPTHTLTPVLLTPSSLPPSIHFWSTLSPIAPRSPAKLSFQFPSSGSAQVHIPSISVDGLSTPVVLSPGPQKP
Outline: as §1

[3] = target: T3, GABPA (Homo sapiens, UniProt Q06546 1-454); details: protein: recombinant; tags: N-terminal GST; dsDNA, one strand shown
T3 sequence: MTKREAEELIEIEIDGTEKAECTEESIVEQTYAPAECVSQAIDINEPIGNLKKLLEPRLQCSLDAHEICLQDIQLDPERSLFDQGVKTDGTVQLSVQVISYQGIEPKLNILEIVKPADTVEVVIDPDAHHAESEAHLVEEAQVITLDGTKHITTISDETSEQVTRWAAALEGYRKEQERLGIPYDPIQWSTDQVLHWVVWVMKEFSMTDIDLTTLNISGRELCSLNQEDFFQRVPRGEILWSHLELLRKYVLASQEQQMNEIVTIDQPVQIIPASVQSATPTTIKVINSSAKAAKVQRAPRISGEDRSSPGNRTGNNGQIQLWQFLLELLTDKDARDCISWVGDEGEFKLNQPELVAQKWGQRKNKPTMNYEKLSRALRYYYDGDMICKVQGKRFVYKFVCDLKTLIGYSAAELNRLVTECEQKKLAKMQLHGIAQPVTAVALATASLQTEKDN
Outline: as §1

[4] = target: T4, ERG (Homo sapiens, UniProt P11308 1-479); details: protein: recombinant; tags: N-terminal GST; dsDNA, one strand shown
T4 sequence: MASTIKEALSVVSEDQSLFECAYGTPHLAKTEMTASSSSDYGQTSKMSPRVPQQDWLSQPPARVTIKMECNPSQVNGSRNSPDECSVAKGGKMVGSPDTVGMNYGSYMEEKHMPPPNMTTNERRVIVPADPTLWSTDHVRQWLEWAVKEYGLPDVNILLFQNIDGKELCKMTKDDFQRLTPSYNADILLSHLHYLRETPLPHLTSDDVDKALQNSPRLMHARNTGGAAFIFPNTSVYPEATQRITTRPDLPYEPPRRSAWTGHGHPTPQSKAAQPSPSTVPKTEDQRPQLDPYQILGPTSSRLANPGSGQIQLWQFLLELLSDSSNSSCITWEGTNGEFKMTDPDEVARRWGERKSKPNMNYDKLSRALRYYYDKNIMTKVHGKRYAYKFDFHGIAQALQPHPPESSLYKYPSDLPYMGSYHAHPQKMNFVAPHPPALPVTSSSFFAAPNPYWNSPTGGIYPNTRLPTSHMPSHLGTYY
Outline: as §1

[5] = target: ELF1 (Homo sapiens, UniProt P32519 1-619); details: protein: recombinant; tags: N-terminal GST; dsDNA, one strand shown
Outline: as §1

[6] = target: T5, EHF (Homo sapiens, UniProt Q9NZC4 1-300); details: protein: recombinant; tags: N-terminal GST; dsDNA, one strand shown
T5 sequence: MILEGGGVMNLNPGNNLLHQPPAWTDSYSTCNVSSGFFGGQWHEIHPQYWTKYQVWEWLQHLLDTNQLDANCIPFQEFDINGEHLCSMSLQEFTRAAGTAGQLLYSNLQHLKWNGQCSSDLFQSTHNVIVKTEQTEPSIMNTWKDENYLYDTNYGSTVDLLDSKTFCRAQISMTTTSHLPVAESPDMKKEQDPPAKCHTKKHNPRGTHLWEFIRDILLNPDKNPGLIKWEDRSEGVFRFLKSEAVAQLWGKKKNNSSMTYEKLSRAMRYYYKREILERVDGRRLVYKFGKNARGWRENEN
Outline: as §1

[7] = target: SPI1 (Homo sapiens, UniProt P17947 1-270); details: protein: recombinant; tags: N-terminal GST; dsDNA, one strand shown
Outline: as §1

[8] = target: SPIB (Homo sapiens, UniProt Q01892 1-262); details: protein: recombinant; tags: N-terminal GST; dsDNA, one strand shown
Outline: as §1

[9] = target: T6, ELK3 (Homo sapiens, UniProt P41970 1-407); details: protein: recombinant; tags: N-terminal GST; dsDNA, one strand shown
T6 sequence: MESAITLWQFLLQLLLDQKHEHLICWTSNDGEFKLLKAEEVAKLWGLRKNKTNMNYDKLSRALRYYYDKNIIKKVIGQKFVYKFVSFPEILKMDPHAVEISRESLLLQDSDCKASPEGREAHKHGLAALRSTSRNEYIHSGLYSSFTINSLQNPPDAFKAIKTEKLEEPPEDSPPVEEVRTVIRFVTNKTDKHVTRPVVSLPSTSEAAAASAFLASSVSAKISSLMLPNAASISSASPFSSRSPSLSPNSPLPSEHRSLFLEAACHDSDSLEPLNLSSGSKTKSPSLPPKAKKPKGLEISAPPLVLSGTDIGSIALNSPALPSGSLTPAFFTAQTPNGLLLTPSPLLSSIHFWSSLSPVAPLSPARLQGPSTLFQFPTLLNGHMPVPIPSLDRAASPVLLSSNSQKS
Outline: as §1

[10] = target: T7, FEV (Homo sapiens, UniProt Q99581 1-238); details: protein: recombinant; tags: N-terminal GST; dsDNA, one strand shown
T7 sequence: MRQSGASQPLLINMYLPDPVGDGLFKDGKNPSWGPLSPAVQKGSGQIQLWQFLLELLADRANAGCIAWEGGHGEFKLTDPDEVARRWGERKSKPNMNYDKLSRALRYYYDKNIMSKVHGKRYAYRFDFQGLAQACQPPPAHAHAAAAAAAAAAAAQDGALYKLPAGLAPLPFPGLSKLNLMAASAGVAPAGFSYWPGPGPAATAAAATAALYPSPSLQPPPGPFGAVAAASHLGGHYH
Outline: as §1

[11] = target: ETV5 (Homo sapiens, UniProt P41161 1-510); details: protein: recombinant; tags: N-terminal GST; dsDNA, one strand shown
Outline: as §1

[12] = target: HSF1 (Homo sapiens, UniProt Q00613 1-529); details: protein: recombinant; tags: N-terminal GST; chain copies: 3; dsDNA, one strand shown
Outline: as §1

[13] = target: T8, SPIC (Homo sapiens, UniProt Q8N5J4 1-248); details: protein: recombinant; tags: N-terminal GST; dsDNA, one strand shown
T8 sequence: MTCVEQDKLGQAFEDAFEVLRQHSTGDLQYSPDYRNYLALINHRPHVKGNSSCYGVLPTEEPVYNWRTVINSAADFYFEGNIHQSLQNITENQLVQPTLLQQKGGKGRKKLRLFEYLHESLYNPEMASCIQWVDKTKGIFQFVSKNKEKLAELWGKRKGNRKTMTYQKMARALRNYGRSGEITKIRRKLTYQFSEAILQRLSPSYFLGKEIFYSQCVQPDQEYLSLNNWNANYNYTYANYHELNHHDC
Outline: as §1

[14] = target: ELF4 (Homo sapiens, UniProt Q99607 1-663); details: protein: recombinant; tags: N-terminal GST; dsDNA, one strand shown
Outline: as §1

[15] = target: T9, ELK4 (Homo sapiens, UniProt P28324-2 1-405); details: protein: recombinant; tags: N-terminal GST; dsDNA, one strand shown
T9 sequence: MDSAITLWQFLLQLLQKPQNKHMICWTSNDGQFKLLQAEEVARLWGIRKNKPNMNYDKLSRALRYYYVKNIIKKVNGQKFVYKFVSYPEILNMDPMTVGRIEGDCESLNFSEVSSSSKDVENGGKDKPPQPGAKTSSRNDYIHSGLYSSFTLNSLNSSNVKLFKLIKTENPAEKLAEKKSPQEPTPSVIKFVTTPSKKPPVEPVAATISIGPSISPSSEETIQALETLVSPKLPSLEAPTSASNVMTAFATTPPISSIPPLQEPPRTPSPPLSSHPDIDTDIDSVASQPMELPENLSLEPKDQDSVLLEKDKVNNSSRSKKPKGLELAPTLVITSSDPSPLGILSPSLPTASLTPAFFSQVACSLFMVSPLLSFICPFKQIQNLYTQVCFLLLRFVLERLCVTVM
Outline: as §1

[16] = target: T10, ETV2 (Homo sapiens, UniProt O00321 1-342); details: protein: recombinant; tags: N-terminal GST; dsDNA, one strand shown
T10 sequence: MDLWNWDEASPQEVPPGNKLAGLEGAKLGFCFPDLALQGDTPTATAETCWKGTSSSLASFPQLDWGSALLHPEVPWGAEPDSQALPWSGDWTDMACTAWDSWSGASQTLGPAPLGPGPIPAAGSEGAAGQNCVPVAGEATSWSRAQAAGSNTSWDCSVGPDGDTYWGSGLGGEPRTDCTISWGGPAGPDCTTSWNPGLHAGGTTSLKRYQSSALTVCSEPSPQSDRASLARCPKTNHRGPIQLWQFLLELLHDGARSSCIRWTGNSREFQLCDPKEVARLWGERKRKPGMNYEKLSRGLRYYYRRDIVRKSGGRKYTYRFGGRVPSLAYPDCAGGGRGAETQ
Outline: as §1

[17] = target: T11, ELF3 (Homo sapiens, UniProt P78545 1-371); details: protein: recombinant; tags: N-terminal GST; dsDNA, one strand shown
T11 sequence: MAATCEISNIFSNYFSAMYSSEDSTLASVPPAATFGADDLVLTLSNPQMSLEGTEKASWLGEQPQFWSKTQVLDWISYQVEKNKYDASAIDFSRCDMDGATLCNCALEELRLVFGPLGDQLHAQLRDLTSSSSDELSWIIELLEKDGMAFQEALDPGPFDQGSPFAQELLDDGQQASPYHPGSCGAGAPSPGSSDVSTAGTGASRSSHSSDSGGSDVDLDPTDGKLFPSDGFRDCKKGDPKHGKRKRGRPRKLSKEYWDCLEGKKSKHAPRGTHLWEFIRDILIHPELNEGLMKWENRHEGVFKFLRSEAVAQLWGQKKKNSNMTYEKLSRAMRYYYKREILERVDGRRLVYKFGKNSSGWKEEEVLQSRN
Outline: as §1

[18] = target: CRX (Homo sapiens, UniProt O43186 1-299); details: protein: recombinant; tags: N-terminal GST; dsDNA, one strand shown
Outline: as §1

[19] = target: ETV1 (Homo sapiens, UniProt P50549 1-477); details: protein: recombinant; tags: N-terminal GST; dsDNA, one strand shown
Outline: as §1

ETV5, sequence (P41161 whole entry): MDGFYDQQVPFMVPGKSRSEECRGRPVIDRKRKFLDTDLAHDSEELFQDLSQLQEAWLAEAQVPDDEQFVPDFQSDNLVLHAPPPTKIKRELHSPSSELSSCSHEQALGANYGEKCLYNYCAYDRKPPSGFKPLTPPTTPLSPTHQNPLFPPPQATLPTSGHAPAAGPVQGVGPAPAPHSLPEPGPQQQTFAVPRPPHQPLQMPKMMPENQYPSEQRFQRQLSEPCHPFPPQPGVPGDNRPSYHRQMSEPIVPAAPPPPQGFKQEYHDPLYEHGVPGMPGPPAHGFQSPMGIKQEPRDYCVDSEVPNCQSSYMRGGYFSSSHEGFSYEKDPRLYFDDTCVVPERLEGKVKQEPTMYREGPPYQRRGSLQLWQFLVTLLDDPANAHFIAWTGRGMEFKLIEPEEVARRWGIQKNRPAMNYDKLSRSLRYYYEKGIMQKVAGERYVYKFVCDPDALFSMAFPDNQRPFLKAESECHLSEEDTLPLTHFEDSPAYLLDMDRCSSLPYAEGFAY
CRX, sequence (O43186 whole entry): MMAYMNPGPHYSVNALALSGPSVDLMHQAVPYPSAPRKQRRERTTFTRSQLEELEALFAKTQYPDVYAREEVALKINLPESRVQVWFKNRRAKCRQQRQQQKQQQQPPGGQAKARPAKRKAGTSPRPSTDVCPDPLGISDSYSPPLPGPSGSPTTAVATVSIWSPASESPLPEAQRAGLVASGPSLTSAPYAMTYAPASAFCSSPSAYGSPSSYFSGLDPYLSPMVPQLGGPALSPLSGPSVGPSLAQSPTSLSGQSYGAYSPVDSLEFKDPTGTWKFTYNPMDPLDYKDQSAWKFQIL
ELF1, sequence (P32519 whole entry): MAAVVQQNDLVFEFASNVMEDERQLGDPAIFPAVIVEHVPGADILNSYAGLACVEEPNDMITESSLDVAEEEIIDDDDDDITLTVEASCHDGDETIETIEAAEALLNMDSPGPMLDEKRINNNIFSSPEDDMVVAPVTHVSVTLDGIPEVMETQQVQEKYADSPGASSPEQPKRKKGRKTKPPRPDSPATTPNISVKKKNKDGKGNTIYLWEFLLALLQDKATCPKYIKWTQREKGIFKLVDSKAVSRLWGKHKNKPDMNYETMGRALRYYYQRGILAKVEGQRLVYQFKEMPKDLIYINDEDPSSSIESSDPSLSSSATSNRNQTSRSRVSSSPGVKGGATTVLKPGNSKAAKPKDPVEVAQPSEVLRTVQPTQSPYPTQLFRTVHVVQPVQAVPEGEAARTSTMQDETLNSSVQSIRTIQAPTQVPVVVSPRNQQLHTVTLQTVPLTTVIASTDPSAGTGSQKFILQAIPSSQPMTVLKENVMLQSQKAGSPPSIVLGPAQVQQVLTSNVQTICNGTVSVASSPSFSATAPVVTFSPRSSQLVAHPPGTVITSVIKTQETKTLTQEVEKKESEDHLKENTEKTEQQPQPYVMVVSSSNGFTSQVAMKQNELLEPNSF
ELF4, sequence (Q99607 whole entry): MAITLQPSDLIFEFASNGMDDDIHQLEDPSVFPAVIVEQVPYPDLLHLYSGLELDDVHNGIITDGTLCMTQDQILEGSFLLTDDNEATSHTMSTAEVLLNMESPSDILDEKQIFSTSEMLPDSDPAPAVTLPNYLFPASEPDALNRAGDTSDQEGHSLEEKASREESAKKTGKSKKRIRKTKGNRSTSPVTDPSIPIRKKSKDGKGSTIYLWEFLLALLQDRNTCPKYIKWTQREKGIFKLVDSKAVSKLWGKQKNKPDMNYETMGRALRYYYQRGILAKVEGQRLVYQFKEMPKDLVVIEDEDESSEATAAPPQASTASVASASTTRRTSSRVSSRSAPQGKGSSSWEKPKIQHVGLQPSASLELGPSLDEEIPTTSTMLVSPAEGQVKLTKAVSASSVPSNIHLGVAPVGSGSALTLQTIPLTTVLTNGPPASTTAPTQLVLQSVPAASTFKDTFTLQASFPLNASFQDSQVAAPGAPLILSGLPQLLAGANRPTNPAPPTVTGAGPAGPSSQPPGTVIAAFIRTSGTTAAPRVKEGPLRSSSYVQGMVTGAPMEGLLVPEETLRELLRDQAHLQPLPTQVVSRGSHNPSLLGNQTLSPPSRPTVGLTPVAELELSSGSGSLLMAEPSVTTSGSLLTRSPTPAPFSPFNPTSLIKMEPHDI
SPIB, sequence (Q01892 whole entry): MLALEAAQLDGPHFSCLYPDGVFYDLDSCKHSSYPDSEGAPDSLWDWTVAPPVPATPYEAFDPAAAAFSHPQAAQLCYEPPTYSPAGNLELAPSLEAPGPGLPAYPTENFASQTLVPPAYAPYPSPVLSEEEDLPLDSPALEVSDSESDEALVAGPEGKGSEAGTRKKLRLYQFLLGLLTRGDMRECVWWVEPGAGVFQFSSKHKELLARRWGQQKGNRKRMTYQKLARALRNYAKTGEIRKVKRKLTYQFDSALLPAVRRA
HSF1, sequence (Q00613 whole entry): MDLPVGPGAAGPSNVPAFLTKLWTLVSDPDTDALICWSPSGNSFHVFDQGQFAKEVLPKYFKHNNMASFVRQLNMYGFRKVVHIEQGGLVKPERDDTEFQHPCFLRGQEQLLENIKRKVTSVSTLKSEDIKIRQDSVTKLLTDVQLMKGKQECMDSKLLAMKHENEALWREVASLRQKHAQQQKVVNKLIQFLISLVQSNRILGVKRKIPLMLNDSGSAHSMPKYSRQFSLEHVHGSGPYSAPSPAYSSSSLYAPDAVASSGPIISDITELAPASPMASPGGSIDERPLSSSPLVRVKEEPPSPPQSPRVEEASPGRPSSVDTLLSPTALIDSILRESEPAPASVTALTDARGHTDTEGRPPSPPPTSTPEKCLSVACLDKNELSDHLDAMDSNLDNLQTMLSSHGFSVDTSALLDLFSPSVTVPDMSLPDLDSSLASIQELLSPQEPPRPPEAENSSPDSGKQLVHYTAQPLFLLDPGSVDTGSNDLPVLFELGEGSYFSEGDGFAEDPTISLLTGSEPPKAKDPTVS
ETV1, sequence (P50549 whole entry): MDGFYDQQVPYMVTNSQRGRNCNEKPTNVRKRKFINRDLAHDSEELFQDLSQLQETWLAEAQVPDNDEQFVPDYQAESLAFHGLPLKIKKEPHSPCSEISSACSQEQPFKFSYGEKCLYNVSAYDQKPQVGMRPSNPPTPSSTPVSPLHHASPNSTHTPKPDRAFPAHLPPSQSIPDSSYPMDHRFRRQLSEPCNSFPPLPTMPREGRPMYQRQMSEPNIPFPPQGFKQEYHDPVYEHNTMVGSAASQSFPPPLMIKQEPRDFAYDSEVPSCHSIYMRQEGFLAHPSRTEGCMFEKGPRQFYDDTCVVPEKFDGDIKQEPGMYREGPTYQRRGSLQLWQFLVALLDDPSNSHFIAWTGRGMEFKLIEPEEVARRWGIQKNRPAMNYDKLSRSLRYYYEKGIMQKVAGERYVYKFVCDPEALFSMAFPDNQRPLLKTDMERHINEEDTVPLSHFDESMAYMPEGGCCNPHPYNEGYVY

## TAAGTT
[1]
  binding signal: 1.23 fold enrichment (6-mer frequency, TF over GST control)
[2]
  binding signal: 1.39 fold enrichment (6-mer frequency, TF over GST control)
[3]
  binding signal: 1.33 fold enrichment (6-mer frequency, TF over GST control)
[4]
  binding signal: 1.25 fold enrichment (6-mer frequency, TF over GST control)
[5]
  binding signal: 1.3 fold enrichment (6-mer frequency, TF over GST control)
[6]
  binding signal: 1.38 fold enrichment (6-mer frequency, TF over GST control)
[7]
  binding signal: 1.31 fold enrichment (6-mer frequency, TF over GST control)
[8]
  binding signal: 1.35 fold enrichment (6-mer frequency, TF over GST control)
[9]
  binding signal: 1.27 fold enrichment (6-mer frequency, TF over GST control)
[10]
  binding signal: 1.24 fold enrichment (6-mer frequency, TF over GST control)
[11]
  binding signal: 1.37 fold enrichment (6-mer frequency, TF over GST control)
[12]
  binding signal: 1.45 fold enrichment (6-mer frequency, TF over GST control)
[13]
  binding signal: 1.36 fold enrichment (6-mer frequency, TF over GST control)
[14]
  binding signal: 1.34 fold enrichment (6-mer frequency, TF over GST control)
[15]
  binding signal: 1.22 fold enrichment (6-mer frequency, TF over GST control)
[16]
  binding signal: 1.25 fold enrichment (6-mer frequency, TF over GST control)
[17]
  binding signal: 1.09 fold enrichment (6-mer frequency, TF over GST control)
[18]
  binding signal: 1.94 fold enrichment (6-mer frequency, TF over GST control)
[19]
  binding signal: 1.34 fold enrichment (6-mer frequency, TF over GST control)
